The supplement of paper PMC6555819

Legend:
Assay in all cases: PBM binding z-score (relative to random genomic background probes); higher = stronger binding; sequences stand for … in GC…GCGATTGACAGCGTAGAATGAAGG
[1] = system: PPARg:RXRa DBDmut IVT, anti-RXR (DBD mutation: RXRa K156A/R161A, NR concentration 270 nM, RXRa partner concentration 90 nM)
Method in brief: (§1)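 Each nuclear receptor dimer, without ligand, was incubated for 1 h on custom Agilent 4×180K protein-binding microarrays. Binding was detected with antibodies against each partner (one per run), and scanned fluorescence was regression-normalized. The binding z-scores are referenced to random human genomic background probes.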

[2] = system: PPARg:RXRa IVT, anti-PPARg (NR concentration 270 nM, RXRa partner concentration 90 nM)
Method in brief: as §1

[3] = system: PPARg DBDmut:RXRa IVT, anti-PPARg (DBD mutation: PPARg1 K132A/R137A, NR concentration 270 nM, RXRa partner concentration 90 nM)
Method in brief: as §1

[4] = system: PPARg DBDmut IVT, anti-PPARg (DBD mutation: PPARg1 K132A/R137A, NR concentration 270 nM)
Method in brief: as §1

[5] = system: PPARg homodimer (NR concentration 180 nM)
Method in brief: as §1

[6] = system: PXR:RXRa (NR concentration 270 nM, RXRa partner concentration 90 nM)
Method in brief: as §1

[7] = system: PXR homodimer (NR concentration 270 nM)
Method in brief: as §1

[8] = system: RARa:RXR (NR concentration 270 nM, RXRa partner concentration 90 nM)
Method in brief: as §1

[9] = system: RARa homodimer (NR concentration 270 nM)
Method in brief: as §1

[10] = system: RARb:RXRa (NR concentration 270 nM, RXRa partner concentration 90 nM)
Method in brief: as §1

| Sequence | PBM binding z-score [1] | PBM binding z-score [2] | PBM binding z-score [3] | PBM binding z-score [4] | PBM binding z-score [5] | PBM binding z-score [6] | PBM binding z-score [7] | PBM binding z-score [8] | PBM binding z-score [9] | PBM binding z-score [10] |
| --- | --- | --- | --- | --- | --- | --- | --- | --- | --- | --- |
| TCTAGTTGGTCAAAGGTCACCCACTCGAAATGCG | 3.63 | 6.67 | 1.96 | 2.09 | 6.47 | 6.1 | 1.35 | 7.69 | 3.37 | 4.9 |
| AGAACGAGGGGACGCTGAGTTGATAGCAGAGTAG | 1.17 | 0.723 | 0.599 | 0.498 | -0.427 | -0.245 | 0.132 | -0.589 | -0.633 | 0.334 |
| ACAGACTGGTGAGTGAAGGTAACTCAGCTGGACG | -0.695 | -0.409 | -0.15 | -0.348 | 0.0199 | -0.565 | -0.163 | -0.434 | -0.0964 | -0.281 |
| ACAGACAGGTGAGTGAAGGTAACCCAGCTGGACG | 0.473 | 0.884 | 0.557 | -0.411 | 0.0822 | -0.299 | -0.316 | 0.365 | -0.386 | 0.623 |
| AGAAGGAGGTTATTAAGATCAGGGAATTGCGGTC | 2 | 1.6 | 0.512 | -0.349 | 1.37 | 1.2 | 1.24 | 0.985 | 1.65 | 1.26 |
| GCAGACGGGTGAAACGCAGGTAACTCAGGGTGGC | -0.241 | -0.0586 | -1.33 | -0.958 | -0.685 | -0.244 | -0.933 | 0.253 | -0.996 | 0.14 |
| TCATATAGGTAAAAGGCGAAAGTCGGTGTGGTAA | 3.92 | 3.21 | 0.28 | 0.103 | 0.768 | 0.309 | 0.159 | 0.628 | 0.926 | 0.164 |
| GTATATAGGTAATACAAGGTGAAAGTCCGATTGT | 5.56 | 5.62 | 2.12 | 2.34 | 1.29 | 0.792 | 0.761 | 1.95 | 1.09 | 0.593 |
| AGAATGAGGTTATACGTAGAGCAGGGAAGAAAGT | 3.85 | 2.15 | 1.23 | 1.06 | 1.79 | 1.13 | 0.781 | 1.57 | 0.0508 | 1.51 |
| TAGCCTACGTCATTGGGCCAGTATAGTACGCATC | -0.24 | 0.164 | -0.121 | -0.0205 | -0.852 | -0.757 | -0.796 | -0.734 | -0.851 | -0.413 |
| TCTCGGAGGACACGAAGGTGAGAGCTTTCCAGAG | 1.32 | 0.688 | -0.824 | -1.52 | -0.651 | -0.315 | -0.615 | -0.0834 | -0.906 | 1.69 |
| TAGCCTATGTCATTGGGCCAGTATAGTACGCATC | 0.158 | 0.381 | 0.11 | 0.249 | -0.0273 | -0.188 | -0.118 | -0.0244 | -0.0402 | 0.0995 |
| CCGACTGGGGCAAGGGTTACCATACTCAGTACGA | 3.17 | 4.93 | -0.628 | -1.19 | 0.0321 | 0.443 | -0.412 | 1.53 | -0.348 | 1.57 |
| AGAATGAGGTTACCACAGATCAGGGAAACGCTTG | 3.9 | 3.38 | 1.25 | 0.385 | 1.11 | 1.05 | 0.472 | 1.98 | 0.262 | 1.99 |
| CAAACTAGGTCACAAAGGTCAAAGTCCGTGCGTA | 8.59 | 8.71 | 2.54 | 2.7 | 7.19 | 6.69 | 11.9 | 7.63 | 4.27 | 5.46 |
| CCTAGTTTGTCAGGAGGTCACACACCGGATATGA | 1.14 | 2.9 | 1.37 | 1.6 | 4.45 | 4.63 | 1.7 | 5.02 | 2.79 | 3.46 |
| AGAATGAGGTTAAGATCACGGAAACAGAATACAT | 3.1 | 2.73 | 1.28 | 0.711 | 1.19 | 1.28 | 0.346 | 2.31 | 0.826 | 2.24 |
| TTACCAAGGTGAAAGGTCGTTTATGCACGCCTTG | 2.69 | 4.38 | 1.05 | 0.279 | 1.68 | 3.9 | 0.719 | 5.53 | 0.296 | 2.75 |
| CCTGCTAGGTCATGGTCATCTAATCTACAGTATG | 4.28 | 3.88 | 0.258 | 0.159 | 1.51 | 1.53 | -0.321 | 2.23 | 0.16 | 3.76 |
